Inconclusive results are not listed. Calls of active or inactive are those of the source. Rule for the calls, unless noted: active = hit-call score of the fitted dose curve at least 0.9, where 1 is the maximum; inactive = score below 0.9.
Legend:
[1] = target: Glucocorticoid receptor (Homo sapiens) (UniProt P04150); assay: ATG_GR_TRANS: Attagene TRANS-FACTORIAL HepG2 Assay for human Glucocorticoid Receptor (GR) (AID 2282978; active = hit-call score of the fitted dose curve at least 0.9, where 1 is the maximum;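 note: activators score as hits since higher reporter transcript over DMSO is fitted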); conditions: HepG2 Attagene TRANS GR reporter, mRNA transcription
Summary of the method: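 After 24 h incubation with test chemical, transfected HepG2 cells were lysed for RNA; reporter cDNA was amplified, FAM-labelled, HpaI-digested and sized on a capillary analyser. Signal gain relative to DMSO was scored.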

[2] = target: Bile acid receptor (Homo sapiens) (UniProt Q96RI1); assay: ATG_FXR_TRANS: Attagene TRANS-FACTORIAL HepG2 Assay for Farnesoid X Receptor (FXR) (AID 2282979; active = hit-call score of the fitted dose curve at least 0.9, where 1 is the maximum;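 note: hits raise reporter mRNA above DMSO so AC50 marks FXR activation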); conditions: HepG2 Attagene TRANS FXR-GAL4 reporter transcription
Summary of the method: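 Chimeric FXR-GAL4 activity in transiently transfected human HepG2 liver cells is scored as induction of reporter mRNA after 24 h of dosing. Detection uses RT-PCR with fluorescent labelling and capillary electrophoresis, with DMSO serving as baseline.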

[3] = target: Oxysterols receptor LXR-beta (Homo sapiens) (UniProt P55055); assay: ATG_LXRb_TRANS: Attagene TRANS-FACTORIAL HepG2 Assay for human Liver X Receptor beta (LXRb) (AID 2282981; active = hit-call score of the fitted dose curve at least 0.9, where 1 is the maximum); conditions: HepG2 Attagene TRANS GAL4-LXRb reporter, mRNA
Summary of the method: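 HepG2 cells transiently transfected with multiple reporter transcription units carrying chimeric NR-Gal4 proteins acting on GAL4-UAS reporters; compound exposure 24 h. Reporter mRNA quantified by RT-PCR, 6-FAM labelling, HpaI digestion and capillary electrophoresis; gain of signal versus DMSO.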

[4] = ATG_M_06_TRANS: Attagene TRANS-FACTORIAL HepG2 Assay for M06 Transcription Factor (Internal Marker) (AID 2282983; active = hit-call score of the fitted dose curve at least 0.9, where 1 is the maximum); conditions: HepG2 Attagene TRANS M06 internal marker reporter
Summary of the method: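 Measured by capillary electrophoresis of fluorescently labelled RT-PCR products, this endpoint reflects reporter mRNA in HepG2 cells harbouring exogenous NR-GAL4 reporter constructs after 24 h exposure, with DMSO as baseline.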

[5] = ATG_M_32_TRANS: Attagene TRANS-FACTORIAL HepG2 Assay for M32 Transcription Factor (Internal Marker) (AID 2282984; active = hit-call score of the fitted dose curve at least 0.9, where 1 is the maximum;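 note: transcript level of a background control reporter unit measured by RT-PCR and capillary electrophoresis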); conditions: HepG2 Attagene TRANS M32 internal marker reporter
Summary of the method: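 HepG2 cells transiently transfected with multiple GAL4-UAS reporter transcription units, dosed for 24 hours; reporter mRNA quantified by RT-PCR, 6-FAM primer extension, HpaI digestion and capillary electrophoresis. Gain-of-signal fitted versus DMSO baseline; internal background-control marker.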

[6] = target: Nuclear receptor subfamily 4 group A member 2 (Homo sapiens) (UniProt P43354); assay: ATG_NURR1_TRANS: Attagene TRANS-FACTORIAL HepG2 Assay for human Nuclear Receptor Related Protein 1 (NURR1) (AID 2282985; active = hit-call score of the fitted dose curve at least 0.9, where 1 is the maximum); conditions: HepG2 Attagene TRANS reporter, mRNA readout
Summary of the method: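 HepG2 cells transiently transfected with GAL4-UAS reporter units and chimeric NR-Gal4 constructs; chemical exposure 24 h. Reporter mRNA quantified by RT-PCR, fluorescent labelling and capillary electrophoresis; gain of signal fitted relative to DMSO baseline.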

[7] = target: Transcriptional activator Myb (Homo sapiens) (UniProt P10242); assay: ATG_Myb_CIS: Attagene CIS-FACTORIAL HepG2 Assay for human Myeloblastosis (Myb) Proto-Oncogene Transcription Factor (AID 2282986); conditions: HepG2 Attagene CIS-FACTORIAL Myb reporter transcription; actives raise or lower the signal
Summary of the method: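 After 24 h of compound dosing, total RNA from transfected HepG2 cells is reverse-transcribed and the reporter sequences amplified, labeled and separated by capillary electrophoresis. Values come from bidirectional fitting against DMSO.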

[8] = target: Nuclear respiratory factor 1 (Homo sapiens) (UniProt Q16656); assay: ATG_NRF1_CIS: Attagene CIS-FACTORIAL HepG2 Assay for human Nuclear Respiratory Factor 1 (NRF1) Orphan Gene (AID 2282987); conditions: HepG2 NRF1 cis-element reporter, Attagene multiplex; actives raise or lower the signal
Summary of the method: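 Measured: fluorescent reporter-specific RT-PCR products from transfected HepG2 cells, separated by capillary electrophoresis. Exposure lasted 24 h. Analysis used bidirectional curve fitting with DMSO as negative control.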

[9] = ATG_NFI_CIS: Attagene CIS-FACTORIAL HepG2 Assay for human Nuclear Factor I (NFI) (AID 2282989); conditions: HepG2 cis-regulatory reporter, NFI response element transcription; actives raise or lower the signal
Summary of the method: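 HepG2 cells transiently transfected with cis-element-driven multiplexed reporter transcription units, dosed for 24 h. Reporter mRNA quantified by RT-PCR, fluorescent labelling, HpaI digestion and capillary electrophoresis; bidirectional fit versus DMSO baseline.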

[10] = target: Myc proto-oncogene protein (Homo sapiens) (UniProt P01106); assay: ATG_Myc_CIS: Attagene CIS-FACTORIAL HepG2 Assay for human Myelocytomatosis (Myc) Proto-Oncogene Transcription Factor (AID 2282990); conditions: HepG2, Attagene cis-reporter transcription factor activity; actives raise or lower the signal
Summary of the method: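 DMSO-normalised, bidirectionally fitted reporter mRNA signal. HepG2 cells transfected with cis reporter constructs, treated 24 h; transcripts detected by RT-PCR, 6-FAM primer extension and CE.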

[11] = ATG_NRF2_ARE_CIS: Attagene CIS-FACTORIAL HepG2 Assay for human Nuclear Factor Erythroid 2 Related Factor 2 (NFR2) response to Antioxidant Response Elements (ARE) (AID 2282992); conditions: HepG2 Attagene ARE/NRF2 reporter, transcription factor activity; actives raise or lower the signal
Summary of the method: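 Cis-factorial assay: transfected HepG2 reporter library, 24 h dosing, mRNA readout via RT-PCR/CE; DMSO-referenced bidirectional analysis.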

[12] = ATG_Oct_MLP_CIS: Attagene CIS-FACTORIAL HepG2 Assay for human Octamer-Binding Transcription Factor (Oct) (AID 2282993); conditions: HepG2 Attagene cis-factorial Oct reporter, mRNA; actives raise or lower the signal
Summary of the method: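 HepG2 cells transiently transfected with cis-promoter-driven multiplexed reporter transcription units, dosed for 24 h. Reporter mRNA quantified by RT-PCR, fluorescent labelling, HpaI digestion and capillary electrophoresis; bidirectional fits versus DMSO baseline.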

[13] = target: Cellular tumor antigen p53 (Homo sapiens) (UniProt P04637); assay: ATG_p53_CIS: Attagene CIS-FACTORIAL HepG2 Assay for human p53 Transcription Factor (AID 2282994); conditions: HepG2 p53 cis-element reporter, Attagene mRNA; actives raise or lower the signal
Summary of the method: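 Using HepG2 hepatoma cells carrying cis-acting multiplexed reporters, mRNA induction is detected after a 24 h exposure. Gain- and loss-of-signal responses are fitted relative to DMSO-treated cells.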

[14] = BSK_3C_TissueFactor: BioMAP Diversity Plus: 3C Assay for Tissue Factor Biomarker Activity (AID 2282997); conditions: BioMAP 3C HUVEC, tissue factor biomarker readout; actives raise or lower the signal
Summary of the method: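 Values derive from bidirectional curve fitting against DMSO of Tissue Factor ELISA signals, taken 24 h after dosing primary human umbilical vein endothelial cells.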

[15] = BSK_3C_uPAR: BioMAP Diversity Plus: 3C Assay for Urokinase-type plasminogen activator receptor (uPAR) Biomarker Activity (AID 2282998); conditions: BioMAP 3C HUVEC, uPAR biomarker ELISA; actives raise or lower the signal
Summary of the method: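 Human umbilical vein endothelial primary cells were exposed to test chemical for 24 h. Cell-surface uPAR was then quantified by ELISA, and responses were fitted bidirectionally against DMSO as negative control and baseline.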

[16] = BSK_3C_VCAM1: BioMAP Diversity Plus: 3C Assay for Vascular cell adhesion molecule 1 (VCAM1) Biomarker Activity (AID 2282999); conditions: BioMAP 3C HUVEC, VCAM1 ELISA, cytokine-stimulated; actives raise or lower the signal
Summary of the method: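 Human umbilical vein endothelial cells were dosed with compound for 24 h, after which cell-surface VCAM-1 was quantified by ELISA. Bidirectional curve fitting used DMSO as negative control and activity baseline.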

[17] = ATG_NF_kB_CIS: Attagene CIS-FACTORIAL HepG2 Assay for human Nuclear Factor Kappa B (NF-kB) (AID 2282991); conditions: HepG2 Attagene cis-factorial NF-kB reporter mRNA; actives raise or lower the signal
Summary of the method: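 Fluorescence of labelled RT-PCR products separated by capillary electrophoresis gives reporter mRNA levels from transfected HepG2 cells exposed 24 h; values are fitted in both directions relative to DMSO.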

[18] = target: Oxysterols receptor LXR-alpha (Homo sapiens) (UniProt Q13133); assay: ATG_LXRa_TRANS: Attagene TRANS-FACTORIAL HepG2 Assay for human Liver X Receptor alpha (LXRa) (AID 2282980; active = hit-call score of the fitted dose curve at least 0.9, where 1 is the maximum); conditions: HepG2 Attagene TRANS reporter, LXRa transactivation
Summary of the method: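 Transient HepG2 transfectants, 24 h dosing, RT-PCR/CE mRNA reporter quantitation; gain-of-signal vs DMSO.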

[19] = target: Hepatocyte nuclear factor 4-alpha (Homo sapiens) (UniProt P41235); assay: ATG_HNF4a_TRANS: Attagene TRANS-FACTORIAL HepG2 Assay for human Hepatocyte Nuclear Factor 4 alpha (HNF4a) (AID 2282982; active = hit-call score of the fitted dose curve at least 0.9, where 1 is the maximum); conditions: HepG2 HNF4a transactivation reporter, mRNA readout
Summary of the method: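 HepG2 cells transiently transfected with multiplexed GAL4-UAS reporter units responsive to chimeric NR-GAL4 proteins; compound exposure 24 h. Reporter mRNA quantified by RT-PCR, 6-FAM labelling, HpaI digestion and capillary electrophoresis; gain of signal versus DMSO baseline.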

[20] = target: Estrogen-related receptor gamma (Homo sapiens) (UniProt P62508); assay: ATG_ERRg_TRANS: Attagene TRANS-FACTORIAL HepG2 Assay for human Estrogen-Related Receptor gamma (ERRg) (AID 2282977; active = hit-call score of the fitted dose curve at least 0.9, where 1 is the maximum;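 note: hits increase reporter signal over DMSO so potencies reflect activators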); conditions: HepG2 Attagene TRANS reporter, ERRg transactivation
Summary of the method: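 HepG2 cells transiently transfected with multiplexed GAL4-UAS reporter units and chimeric NR-Gal4 constructs were exposed to test chemicals for 24 h. Reporter mRNA was measured by RT-PCR, 6-FAM primer extension, HpaI digestion and capillary electrophoresis; gain-of-signal versus DMSO.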

Measured: AC50

Sequence of Nuclear respiratory factor 1 (Homo sapiens) (Q16656 whole entry, looked up): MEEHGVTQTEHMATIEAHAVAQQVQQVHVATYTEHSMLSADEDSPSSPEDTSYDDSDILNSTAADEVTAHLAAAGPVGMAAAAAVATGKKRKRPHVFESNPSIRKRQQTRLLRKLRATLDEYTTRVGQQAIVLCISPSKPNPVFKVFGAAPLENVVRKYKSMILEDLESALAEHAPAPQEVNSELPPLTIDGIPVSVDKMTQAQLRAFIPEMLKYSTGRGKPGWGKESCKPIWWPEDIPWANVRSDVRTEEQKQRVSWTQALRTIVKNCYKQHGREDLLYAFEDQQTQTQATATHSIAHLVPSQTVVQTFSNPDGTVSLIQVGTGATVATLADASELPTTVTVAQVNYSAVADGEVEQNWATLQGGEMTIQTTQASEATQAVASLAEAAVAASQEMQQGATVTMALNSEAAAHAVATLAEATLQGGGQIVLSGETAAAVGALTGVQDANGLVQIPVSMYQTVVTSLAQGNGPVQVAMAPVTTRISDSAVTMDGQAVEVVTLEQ
Sequence of Transcriptional activator Myb (Homo sapiens) (P10242 whole entry, looked up): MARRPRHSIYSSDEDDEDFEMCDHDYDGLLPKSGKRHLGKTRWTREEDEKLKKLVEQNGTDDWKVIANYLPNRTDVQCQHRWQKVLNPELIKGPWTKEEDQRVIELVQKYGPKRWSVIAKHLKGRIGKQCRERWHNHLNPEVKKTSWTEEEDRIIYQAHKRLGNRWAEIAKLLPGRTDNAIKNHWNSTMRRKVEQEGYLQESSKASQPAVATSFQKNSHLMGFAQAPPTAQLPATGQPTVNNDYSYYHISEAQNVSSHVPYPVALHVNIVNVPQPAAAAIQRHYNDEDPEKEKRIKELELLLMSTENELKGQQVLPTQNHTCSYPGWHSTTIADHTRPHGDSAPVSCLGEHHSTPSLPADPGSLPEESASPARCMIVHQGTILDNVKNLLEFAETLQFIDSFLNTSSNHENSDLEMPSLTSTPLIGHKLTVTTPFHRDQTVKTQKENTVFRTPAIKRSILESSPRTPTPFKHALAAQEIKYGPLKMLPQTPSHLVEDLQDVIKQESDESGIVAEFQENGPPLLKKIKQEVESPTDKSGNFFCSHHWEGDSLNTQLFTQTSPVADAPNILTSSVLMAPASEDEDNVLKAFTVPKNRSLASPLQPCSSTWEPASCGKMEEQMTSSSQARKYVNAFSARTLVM
Sequence of Hepatocyte nuclear factor 4-alpha (Homo sapiens) (P41235 whole entry, looked up, the tested form may be a part): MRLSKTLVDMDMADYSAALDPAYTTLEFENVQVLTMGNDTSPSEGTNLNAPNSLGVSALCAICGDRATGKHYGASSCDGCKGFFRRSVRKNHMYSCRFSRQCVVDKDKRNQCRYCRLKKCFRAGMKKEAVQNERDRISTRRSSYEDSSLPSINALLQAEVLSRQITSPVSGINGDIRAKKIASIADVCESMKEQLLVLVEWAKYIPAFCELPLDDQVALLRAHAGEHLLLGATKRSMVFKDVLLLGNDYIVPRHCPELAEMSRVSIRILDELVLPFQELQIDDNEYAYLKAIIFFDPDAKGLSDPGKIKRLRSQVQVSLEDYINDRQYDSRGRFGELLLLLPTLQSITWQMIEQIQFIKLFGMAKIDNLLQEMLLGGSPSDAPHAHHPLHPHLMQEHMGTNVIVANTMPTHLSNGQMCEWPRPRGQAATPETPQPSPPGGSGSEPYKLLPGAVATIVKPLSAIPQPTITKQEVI
Sequence of Bile acid receptor (Homo sapiens) (Q96RI1 whole entry, looked up, the tested form may be a part): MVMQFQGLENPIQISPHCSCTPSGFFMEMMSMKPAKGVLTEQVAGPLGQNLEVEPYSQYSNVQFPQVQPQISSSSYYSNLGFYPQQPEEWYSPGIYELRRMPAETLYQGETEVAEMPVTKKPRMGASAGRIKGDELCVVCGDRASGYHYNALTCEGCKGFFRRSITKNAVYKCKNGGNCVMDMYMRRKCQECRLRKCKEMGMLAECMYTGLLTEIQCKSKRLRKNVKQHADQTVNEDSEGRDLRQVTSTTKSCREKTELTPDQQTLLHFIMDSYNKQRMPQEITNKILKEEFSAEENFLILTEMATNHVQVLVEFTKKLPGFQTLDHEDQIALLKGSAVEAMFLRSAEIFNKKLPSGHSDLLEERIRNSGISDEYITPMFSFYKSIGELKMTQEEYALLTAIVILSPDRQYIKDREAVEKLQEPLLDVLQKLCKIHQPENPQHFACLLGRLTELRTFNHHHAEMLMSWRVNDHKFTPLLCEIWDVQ
Sequence of Cellular tumor antigen p53 (Homo sapiens) (P04637 whole entry, looked up): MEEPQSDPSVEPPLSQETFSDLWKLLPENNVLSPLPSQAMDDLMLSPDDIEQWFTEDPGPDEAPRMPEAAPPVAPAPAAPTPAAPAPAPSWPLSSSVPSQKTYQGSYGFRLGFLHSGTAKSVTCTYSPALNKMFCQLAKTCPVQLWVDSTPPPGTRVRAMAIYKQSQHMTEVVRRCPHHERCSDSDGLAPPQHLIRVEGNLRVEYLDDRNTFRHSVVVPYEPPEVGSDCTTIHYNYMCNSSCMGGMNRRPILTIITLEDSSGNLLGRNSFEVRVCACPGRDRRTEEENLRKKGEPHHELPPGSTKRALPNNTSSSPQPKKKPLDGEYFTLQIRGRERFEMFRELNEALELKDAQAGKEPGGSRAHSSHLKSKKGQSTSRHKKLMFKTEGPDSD
Sequence of Glucocorticoid receptor (Homo sapiens) (P04150 whole entry, looked up): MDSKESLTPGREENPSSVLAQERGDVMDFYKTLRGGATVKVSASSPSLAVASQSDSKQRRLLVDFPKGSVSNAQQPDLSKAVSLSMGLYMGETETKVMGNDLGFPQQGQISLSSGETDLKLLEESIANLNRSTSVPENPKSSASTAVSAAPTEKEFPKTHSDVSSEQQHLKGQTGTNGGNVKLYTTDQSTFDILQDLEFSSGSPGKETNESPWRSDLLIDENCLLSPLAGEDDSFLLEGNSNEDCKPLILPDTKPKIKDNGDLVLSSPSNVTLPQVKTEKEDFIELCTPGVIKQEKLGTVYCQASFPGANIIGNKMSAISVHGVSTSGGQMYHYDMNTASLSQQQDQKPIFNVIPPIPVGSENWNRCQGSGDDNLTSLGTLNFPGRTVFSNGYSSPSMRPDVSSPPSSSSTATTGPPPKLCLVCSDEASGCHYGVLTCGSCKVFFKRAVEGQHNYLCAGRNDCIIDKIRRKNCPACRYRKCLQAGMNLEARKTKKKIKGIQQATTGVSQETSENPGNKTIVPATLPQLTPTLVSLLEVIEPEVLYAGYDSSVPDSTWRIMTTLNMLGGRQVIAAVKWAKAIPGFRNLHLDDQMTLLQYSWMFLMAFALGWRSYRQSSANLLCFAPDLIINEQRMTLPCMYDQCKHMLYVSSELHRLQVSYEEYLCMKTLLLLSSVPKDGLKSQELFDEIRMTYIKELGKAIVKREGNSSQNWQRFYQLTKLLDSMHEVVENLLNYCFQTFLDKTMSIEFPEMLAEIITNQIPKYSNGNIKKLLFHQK
Sequence of Oxysterols receptor LXR-beta (Homo sapiens) (P55055 whole entry, looked up, the tested form may be a part): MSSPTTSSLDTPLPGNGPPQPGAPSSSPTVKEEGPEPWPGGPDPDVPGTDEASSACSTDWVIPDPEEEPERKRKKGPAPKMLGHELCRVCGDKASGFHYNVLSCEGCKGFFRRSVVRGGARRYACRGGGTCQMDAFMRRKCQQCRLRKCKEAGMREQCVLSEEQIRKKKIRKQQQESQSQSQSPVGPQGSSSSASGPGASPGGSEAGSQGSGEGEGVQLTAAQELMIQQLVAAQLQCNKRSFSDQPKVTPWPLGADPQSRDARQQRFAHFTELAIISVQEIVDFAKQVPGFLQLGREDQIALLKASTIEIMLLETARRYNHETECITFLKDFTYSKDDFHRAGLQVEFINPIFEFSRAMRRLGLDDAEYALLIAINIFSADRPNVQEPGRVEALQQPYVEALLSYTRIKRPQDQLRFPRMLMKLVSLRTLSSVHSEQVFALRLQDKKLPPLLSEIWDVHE
Sequence of Nuclear receptor subfamily 4 group A member 2 (Homo sapiens) (P43354 whole entry, looked up, the tested form may be a part): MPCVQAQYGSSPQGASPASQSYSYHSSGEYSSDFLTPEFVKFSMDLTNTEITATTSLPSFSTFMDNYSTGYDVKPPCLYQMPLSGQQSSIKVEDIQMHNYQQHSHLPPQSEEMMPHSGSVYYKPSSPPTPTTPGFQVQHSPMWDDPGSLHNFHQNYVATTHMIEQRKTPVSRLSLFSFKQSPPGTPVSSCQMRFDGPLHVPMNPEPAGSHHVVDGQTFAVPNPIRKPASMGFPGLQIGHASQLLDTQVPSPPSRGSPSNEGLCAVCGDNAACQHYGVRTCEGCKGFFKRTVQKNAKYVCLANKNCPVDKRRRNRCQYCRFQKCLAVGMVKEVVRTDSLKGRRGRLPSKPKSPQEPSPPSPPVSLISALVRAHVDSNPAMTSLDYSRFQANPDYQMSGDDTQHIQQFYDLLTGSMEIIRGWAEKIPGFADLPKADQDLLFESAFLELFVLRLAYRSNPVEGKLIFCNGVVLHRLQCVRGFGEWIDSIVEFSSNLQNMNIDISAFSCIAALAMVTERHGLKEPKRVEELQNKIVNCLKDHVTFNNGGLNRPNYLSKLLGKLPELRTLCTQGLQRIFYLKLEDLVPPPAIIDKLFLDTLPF
Sequence of Myc proto-oncogene protein (Homo sapiens) (P01106 whole entry, looked up): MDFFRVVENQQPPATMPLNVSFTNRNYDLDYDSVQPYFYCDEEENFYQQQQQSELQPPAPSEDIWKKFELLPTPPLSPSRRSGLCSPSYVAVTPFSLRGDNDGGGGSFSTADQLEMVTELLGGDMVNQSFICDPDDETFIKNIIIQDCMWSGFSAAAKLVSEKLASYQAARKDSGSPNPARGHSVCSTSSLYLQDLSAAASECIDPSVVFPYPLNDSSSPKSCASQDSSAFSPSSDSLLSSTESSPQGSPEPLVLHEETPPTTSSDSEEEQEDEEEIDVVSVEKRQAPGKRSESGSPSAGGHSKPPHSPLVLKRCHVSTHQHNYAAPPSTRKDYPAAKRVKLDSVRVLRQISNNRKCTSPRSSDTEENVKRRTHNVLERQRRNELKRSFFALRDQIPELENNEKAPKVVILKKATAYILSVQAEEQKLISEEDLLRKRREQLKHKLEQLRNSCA

CCOP(=S)(OCC)SCn1c(=O)oc2cc(Cl)ccc21
active: [11] 16 µM | [12] 14.1 µM
not listed: [17] | [18] | [19] | [20]
inactive: all other assays above

Cc1ccc(-c2c(Cl)nc(C#N)n2S(=O)(=O)N(C)C)cc1
active: [11] 6.65 µM | [12] 11.9 µM | [14] 27.3 µM | [15] 23.9 µM
inactive: [1] | [3] | [4] | [7] | [8] | [9] | [10] | [17] | [13]

Fc1ccc(Oc2ccnc3cc(Cl)cc(Cl)c23)cc1
active: [11] 3.83 µM | [14] 34.7 µM | [15] 31.2 µM | [16] 31.4 µM
not listed: [2] | [4] | [17] | [20]
inactive: all other assays above

CN(C)C(=S)SSC(=S)N(C)C
active: [14] 31.4 µM | [15] 29.4 µM | [16] 16.9 µM
not listed: [1] | [2] | [4] | [5] | [18] | [19] | [20]
inactive: all other assays above

CS/C(C)=N/OC(=O)N(C)SN(C)C(=O)O/N=C(\C)SC
active: [14] 15.9 µM | [15] 28.6 µM | [16] 24.6 µM
not listed: [1] | [2] | [4] | [18] | [19]
inactive: all other assays above

CCCCC(CC)COC(=O)c1ccccc1C(=O)OCC(CC)CCCC (configuration not stated)
not listed: [16] | [18] | [20]
inactive: all other assays above

CC(C)Oc1cc(-n2nc(C(C)(C)C)oc2=O)c(Cl)cc1Cl
active: [11] 7.62 µM | [12] 10.6 µM | [15] 32 µM
not listed: [16] | [18] | [20]
inactive: all other assays above

— PubChem BioAssay (EPA / NIEHS)
